This is part of a sample that, as a whole, favours compounds with a hit. Of some 83,000 tested, about 20% had one in any assay.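 Cell lines were cultured in 96-well plates, exposed to a single compound concentration, and assessed for percent growth 48 hours later.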 Unmarked numbers belong to inactive results. Rule for the calls: active = growth percent below 10; inactive = the rest.

For the assay, the system named is SK-MEL-5 melanoma. As to the kind of experiment: NCI-60 one-dose screen, 48 h (100 = growth as untreated, 0 = no growth, -100 = all killed). The settings on record: 10 µM unless noted.
For the compound `Nc1nc(Cl)cc(Cl)n1`, the growth was 98.8%.

Consider `CCCCCCCCCCCCCCCCOc1ccccc1NC(=O)CC(C)=O`, for which the growth was 96.2%.

Turning to `Cc1cc(Cc2ccccc2)c(O)c(Cc2ccccc2)c1`, the growth is 98.6%.

As for `Nc1cc(N)ncn1`, the growth is 98.3%.

Turning to `CC(C)(C)NCCC(O)c1cc(C(F)(F)F)nc2c(C(F)(F)F)cccc12` (centres undefined), the growth is 81.8%.

Turning to `C=C(OC(C)=O)c1ccccc1`, the growth is 101%.

As for `O=Cc1c(O)c2ccccc2[nH]c1=O`, the growth is 95.1%.

`CN=S(=O)(OCCCCCOS(=O)(=NC)c1ccc(C)cc1)c1ccc(C)cc1` (centres undefined): the growth was 93.8%.

As to `CCOC(=O)c1c(C)[nH]c(C)c1C=O`, the growth is 101%.

For the compound `O=C(NCc1ccccc1)/C(=C/c1ccccc1)NC(=O)c1ccccc1`, the growth was 97.5%.

Consider `O=c1cc(Cl)nc2ccccn12`, for which the growth is 105%.

As for `Oc1cc(O)c2c(c1)O[C@H](c1ccc(O)c(O)c1)[C@@H](O)C2`, the growth is 104%.

As to `CCOP(=O)(NC(c1ccccc1)c1ccccc1)OCC`, the growth was 105%.

`Cc1ccc2nc(N)nnc2c1`: the growth was 108%.

As for `Cc1ccc(S(N)(=O)=O)cc1Cl`, the growth was 103%.

As for `Nc1cc2ccccc2c(O)c1O`, the growth was 74.7%.

With `CC(C)N1CC(=O)N2CSCC2C1=O` (centres undefined), the growth is 104%.

`CCOC(=N)CC(=O)Nc1cccc(C)c1Cl`: the growth is 94.9%.

Consider `Cc1cc2c(C(C)C)c(O)c(O)c(C=Nc3ccccc3[N+](=O)[O-])c2c(O)c1-c1c(C)cc2c(C(C)C)c(O)c(O)c(C=Nc3ccccc3[N+](=O)[O-])c2c1O`, for which the growth is 96.2%.

The values are drawn from PubChem BioAssay (NCI).
